Compound activity: PubChem, National Center for Advancing Translational Sciences (NCATS)
VACV mCherry inh – vaccinia inhibition (mCherry reporter); Vaccinia virus mCherry reporter infection, fluorescence; Potency, µM (series often up to 36.5 µM), most hits filed as inhibitors; actives 0.63% (n = 310,000); AID 720579; calls by dose curve; tested in A549 cells; also: nearly all actives have a fitted effect of over 35% in size
Pf growth 48h – inhibits P. falciparum growth in the first generation, 48 h | AID 504832 | actives 5.9% (n = 310,000) | P. falciparum luciferase growth in erythrocytes, 48 h | Potency, µM (doses to about 28.7 µM), actives largely listed as inhibitors
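Growth was read as firefly luciferase luminescence after a 48 h, 37 C, 5% CO2 exposure of compounds to reporter-bearing P. falciparum cultures (0.1% parasitemia, 2% hematocrit final) in Albumax-supplemented RPMI 1640.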
Vaccinia Venus – vaccinia inhibition (Venus reporter); actives 0.46% (n = 330,000); Vaccinia virus Venus reporter expression, fluorescence; Potency, µM (titrated, usually from 36.5 µM), usual class: inhibitors; AID 720580; calls by dose curve; tested in A549 cells; also: nearly all actives have a fitted effect of over 30% in size
Pf growth 96h – inhibits malaria parasite growth, 96 h; P. falciparum luciferase reporter growth, 96 h; Potency, µM (series often up to 28.7 µM), most hits filed as inhibitors; actives 6.9% (n = 320,000); AID 504834
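Infected RBCs, 2% Hct / 0.05% parasitemia final; luciferase-reporter P. falciparum; cpd 96 h, 37 C, 5% CO2; luciferase detection reagent; luminescence.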
NS1 inh – blocks influenza NS1 protein function. actives 0.4% (n = 270,000). AID 2326. Potency, µM (highest dose often 46.1 µM); calls by dose curve; also: actives are rising curves; nearly all actives have a fitted effect of over 50% in size
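Recovery from NS1-induced slow growth read by OD600 in budding yeast switched to galactose assay medium (pH 6.0, -URA) at 1:100 dilution. Compound 23 nl per well; the matching strain lacking NS1 serves as control.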
HCV inh – inhibitors of hepatitis C virus infection; Huh7.5.1 HCVcc-Cre infection, luciferase reporter, 44 h; Potency, µM (series often up to 41.8 µM), actives largely listed as inhibitors; actives 3.4% (n = 340,000)
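Cells (1,000/well) were plated 4 h before compound, then infected with HCVcc-Cre virus (~0.5 moi). After 44 h further culture, infection was read as luciferase luminescence following a 15 min substrate incubation at room temperature.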
Of the large screens only hits and unclear results are named; the others gave an inactive call. Only some compounds are listed: those with a hit (about 11% of all), similar ones and a draw of the others. Unless noted, calls follow the shape of the dose curve; as a rule, active = well fitted inhibition curve with a large enough effect; inconclusive = small, poorly fitted or top-dose-only effect, or another doubt; inactive = no such curve, though single readings can be large or run the other way.

Cc1cccc(S(=O)(=O)c2c(N)n(/N=C/c3ccco3)c3nc4ccccc4nc23)c1	Pf growth 48h 8.28µM, NS1 inh inconclusive, HCV inh 2.51µM (no result: VACV mCherry inh, Vaccinia Venus)
CCc1nnc(NC(=O)c2ccc(Cl)c(S(=O)(=O)N3CCc4ccccc43)c2)s1	Pf growth 96h inconclusive (no result: VACV mCherry inh, Pf growth 48h)
CCC(=O)N(CCC(c1ccc(C)cc1)c1ccco1)Cc1ccco1 (stereo not given)	Pf growth 48h 2.3µM, Pf growth 96h inconclusive, HCV inh 11µM
Cc1[nH]c2ccccc2c1C1=NNC(=Nc2ccc(F)cc2)SC1	Pf growth 48h inconclusive, Pf growth 96h 8.28µM, NS1 inh inconclusive, HCV inh inconclusive (no result: VACV mCherry inh, Vaccinia Venus)
COc1cccc(C2=Nn3c(nnc3-c3ccccc3O)SC2)c1	Pf growth 48h 13µM, HCV inh inconclusive (no result: VACV mCherry inh, Vaccinia Venus)
O=[N+]([O-])c1ccc(/C=C/c2nc3ccc([N+](=O)[O-])cc3[nH]2)cc1	Pf growth 48h 4.1µM
CCc1cccc(CC)c1NC(=S)NCCc1c(C)[nH]c2ccc(C)cc12	VACV mCherry inh 10µM, Pf growth 48h inconclusive, Vaccinia Venus 16µM, Pf growth 96h 10µM, NS1 inh inconclusive, HCV inh 22µM
CCC(C)(C)NC(=O)c1ccc2c(c1)N(CC(=O)NC1CCCC1)C(=O)C(C)(C)O2	Pf growth 96h 6.6µM
Cc1ccc(OCC(=O)Nc2ccc(NC(=O)c3ccco3)cc2)c(C)c1	VACV mCherry inh inconclusive, Pf growth 48h inconclusive, Vaccinia Venus inconclusive, Pf growth 96h inconclusive, HCV inh inconclusive
CCc1c(C)sc(NC(=O)c2cc(-c3ccc(O)cc3)on2)c1C#N	HCV inh inconclusive (no result: Pf growth 48h)
CCc1ccc(N(CC)C(=O)Cn2c(=O)oc3ccccc32)cc1	none (no result: Pf growth 48h, Pf growth 96h, NS1 inh, HCV inh)
CC(C)C[C@H](NC(=O)c1nc[nH]c1C(=O)NCc1ccc(CNC(=O)OC(C)(C)C)cc1)C(=O)OCc1ccccc1	Pf growth 48h inconclusive, Pf growth 96h inconclusive, NS1 inh inconclusive
C#CCOCCOCCOCCNc1nc(N2CCN(C(=O)CCCCCCCCCCNC(=O)Cn3cc(CCCCCN)nn3)CC2)nc(N2CCN(C(=O)CCCCCCCCCCNC(=O)[C@@H](CCC(=O)O)n3cc(CCCCCN)nn3)CC2)n1	Pf growth 48h 13µM, Vaccinia Venus inconclusive, Pf growth 96h inconclusive (no result: NS1 inh)
CCc1ccc(-c2nc(CS(=O)CC(=O)NCCCN3CCOCC3)c(C)o2)cc1 (stereo not given)	Pf growth 96h 7.4µM
c1ccc(-n2nnnc2CN2CCOCC2)cc1	none (no result: VACV mCherry inh, Vaccinia Venus)
COc1ccc(C2c3ccc(O)cc3Oc3ncn4nc(-c5ccncc5)nc4c32)cc1OC (stereo not given)	Pf growth 48h 1.31µM, Pf growth 96h 3.29µM, HCV inh inconclusive
CCOc1ccc(N(CC(=O)NCc2ccco2)S(=O)(=O)c2ccc(OC)c(OC)c2)cc1	Pf growth 48h 11.7µM, Vaccinia Venus inconclusive, HCV inh inconclusive (no result: VACV mCherry inh)
O=c1[nH]c2ccccc2cc1CN(Cc1cccnc1)S(=O)(=O)c1ccc(Cl)cc1	VACV mCherry inh inconclusive, Pf growth 48h inconclusive, Pf growth 96h inconclusive
C=CCn1c(SCC(=O)/C(C#N)=C(\C)N)nc2sc(CC)cc2c1=O	Pf growth 48h inconclusive, Pf growth 96h 10µM, HCV inh inconclusive
Cc1ccc2c(c1)S(=O)(=O)c1ccc3ccccc3c1N2	none (no result: Pf growth 48h, Pf growth 96h, NS1 inh)
COC(=O)C1=C(c2ccc(F)cc2OCc2ccccc2)C[C@@H]2CC[C@H]1N2C(=O)NCc1ccco1	VACV mCherry inh inconclusive, Pf growth 48h inconclusive, Pf growth 96h inconclusive, HCV inh inconclusive (no result: NS1 inh)
Cc1ccc2oc(-c3cccc(NC(=O)/C=C/c4cccc([N+](=O)[O-])c4)c3C)nc2c1	Pf growth 48h inconclusive, Pf growth 96h 2.3µM
O=C(NN=C1CCN(Cc2ccccc2)CC1)c1ccccc1	Pf growth 96h inconclusive
CN(C)c1ccc(SC#N)cc1	Pf growth 48h 6.6µM, Pf growth 96h 2.9µM
CCN(CC)S(=O)(=O)c1ccc(N2CCOCC2)c(NC(=O)CNCCc2ccccc2)c1	Pf growth 48h inconclusive, Pf growth 96h inconclusive (no result: VACV mCherry inh, Vaccinia Venus)
CCc1cccc(NC(=O)CN(C)S(=O)(=O)c2cnc[nH]2)c1	none (no result: VACV mCherry inh)
NS(=O)(=O)c1ccc(NC(=O)c2ccc(OCC3CCCO3)cc2)cc1 (stereo not given)	none (no result: Pf growth 48h, Pf growth 96h, NS1 inh)
O=C(O)c1cc([N+](=O)[O-])ccc1NCc1cccnc1	none
CCOC(=O)C(Cc1ccccc1)NC(=O)Cn1nnc(-c2ccc(C)cc2)n1 (stereo not given)	none (no result: Pf growth 48h, Pf growth 96h, NS1 inh, HCV inh)
COc1ccc(S(=O)(=O)Nc2ccccc2N2CCOCC2)cc1[N+](=O)[O-]	VACV mCherry inh inconclusive, Pf growth 48h 13µM, HCV inh inconclusive
O=c1c2ccccc2c(/C=N/c2nnc(Cc3ccccc3)s2)c(O)n1-c1ccc(Cl)cn1	none
COc1ccc(N=C2SC(CC(=O)Nc3ccccc3)C(=O)N2CCc2ccccn2)cc1 (stereo not given)	Pf growth 48h inconclusive, Pf growth 96h 15µM
